Among the test systems are SR leukemia; RPMI-8226 leukemia; OVCAR-8 ovarian; OVCAR-5 ovarian; OVCAR-4 ovarian; SK-OV-3 ovarian; IGROV1 ovarian; HS 578T breast; NCI/ADR-RES ovarian; T-47D breast; BT-549 breast; SW-620 colon; MCF7 breast; HCT-116 colon; HCC-2998 colon; KM12 colon; MDA-MB-435 melanoma.
Common to all, as to assay: NCI-60 one-dose screen, 48 h (100 = growth as untreated, 0 = no growth, -100 = all killed)
Common to all, as to details: 10 µM unless noted

About 83,000 compounds went through this panel and 20% of them were active in at least one assay; those are over-represented in the sample as a whole.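 Assay: single dose, 48 h. Readout: percent growth (0 = no net growth; negative = cell death). Active: <10.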 A number with no mark means an inactive call. Calls of active or inactive are those of the source.

Consider `CCOC(=O)c1c(Nc2ccccc2)nn2c(-c3ccc(OC)c(OC)c3)ccnc12`, for which the growth is 23.6% with SR leukemia; 30.4% in the test on RPMI-8226 leukemia; 50.5% in the test with OVCAR-8 ovarian; 84.7% in the test on OVCAR-5 ovarian; 72.4% in the test with OVCAR-4 ovarian; 72% in the test with SK-OV-3 ovarian. Besides, the growth was 102% in the test with IGROV1 ovarian; 49.4% with HS 578T breast; 48.9% in the test on NCI/ADR-RES ovarian; 41.3% in the test on T-47D breast; 112% in the test on BT-549 breast; 40.9% in the test on SW-620 colon. Also, the growth is 55% in the test with MCF7 breast, 42.7% in the test with HCT-116 colon, 52.2% with HCC-2998 colon and 44.9% in the test on KM12 colon.
Consider `Cn1cc2c(c1)-c1c(sc3nc(-c4ccc(NC(=O)Nc5cc(C(C)(C)C)on5)cc4)cn13)CC2`, for which the growth is 9.8% (active) in the test on SR leukemia; -7.75% (active) in the test on RPMI-8226 leukemia; 53.8% in the test on OVCAR-8 ovarian; 74.8% with OVCAR-5 ovarian; 57.7% with OVCAR-4 ovarian; 49.3% with SK-OV-3 ovarian. For the same molecule, the growth with IGROV1 ovarian was 66.7%; in the test on HS 578T breast it was -0.139% (active); in the test with NCI/ADR-RES ovarian, 52.8%; with T-47D breast, 30.2%; in the test with BT-549 breast, 71.3%; with MDA-MB-435 melanoma it was 51.9%. Also, the growth in the test on SW-620 colon is 73%; in the test with HCT-116 colon it was 39%; in the test with KM12 colon it was 21.7%.
`Nc1nc(-c2cccc([N+](=O)[O-])c2)c(N=Nc2ccccc2[N+](=O)[O-])s1`: the growth was 48.5% with SR leukemia; 36.4% in the test with RPMI-8226 leukemia; 8.47% (active) in the test on OVCAR-8 ovarian; 43.5% in the test on OVCAR-5 ovarian; -2.02% (active) in the test on OVCAR-4 ovarian; -46.6% (active) with SK-OV-3 ovarian. Further, the growth in the test on IGROV1 ovarian is 1.09% (active); with HS 578T breast it was 6.64% (active); with NCI/ADR-RES ovarian, 16.8%; in the test on T-47D breast it was 42.3%; with BT-549 breast it was 34.4%; with SW-620 colon, 6.99% (active). Besides, the growth is -13.8% (active) in the test with HCT-116 colon and 54.2% with KM12 colon.
For `Cn1cc(-c2nn3cc(-c4ccncc4)nc3s2)c2cc(Cl)ccc21`, the growth is -4.53% (active) in the test on SR leukemia; 19.5% with RPMI-8226 leukemia; 14.6% in the test with OVCAR-8 ovarian; 66.8% in the test with OVCAR-5 ovarian; 78.6% in the test with OVCAR-4 ovarian; 89.5% with SK-OV-3 ovarian. Besides, the growth in the test with IGROV1 ovarian was 17.2%; in the test with HS 578T breast, 49.8%; in the test on NCI/ADR-RES ovarian, 32.4%; in the test with T-47D breast it was 31.3%; with BT-549 breast, 46%; in the test on MDA-MB-435 melanoma, 14.5%. Also, the growth in the test with SW-620 colon was 18.8%; in the test on MCF7 breast, 17%; in the test with HCT-116 colon it was -52.9% (active); in the test with KM12 colon it was 56.5%.
For the molecule `COc1ccc(-c2nc3cc(Cl)c(Cl)cc3n2CC(=O)N=Nc2c(O)[nH]c3ccccc23)cc1`, the growth in the test with SR leukemia was 66.4%; in the test with RPMI-8226 leukemia it was 62.5%; in the test on OVCAR-8 ovarian it was 78.4%; with OVCAR-5 ovarian, 63%; in the test with OVCAR-4 ovarian it was 75.1%; in the test with SK-OV-3 ovarian, 100%. Moreover, the growth with IGROV1 ovarian is 52.9%; with HS 578T breast, 53.4%; with T-47D breast, 57.8%; in the test on BT-549 breast it was 78.3%; in the test with MDA-MB-435 melanoma it was 68.8%; in the test on SW-620 colon, 62.4%. Moreover, the growth in the test on MCF7 breast is 45.7%; in the test on HCT-116 colon, 22.6%; with HCC-2998 colon, 66%; in the test on KM12 colon, 68.2%.
Take `O=C(NCCNc1cc(-c2cn(-c3ccccc3)nc2-c2cccc(O)c2)ccn1)Nc1ccc(Cl)c(C(F)(F)F)c1`: the growth in the test on SR leukemia was 65.5%; in the test on RPMI-8226 leukemia, 17.5%; in the test with OVCAR-8 ovarian, 74.1%; with OVCAR-5 ovarian, 59.9%; in the test with OVCAR-4 ovarian it was 73.5%; with SK-OV-3 ovarian, 94.6%. Moreover, the growth in the test with IGROV1 ovarian is 69%; in the test with HS 578T breast it was 41.6%; with NCI/ADR-RES ovarian, 49.8%; in the test with T-47D breast, 67.3%; in the test with BT-549 breast, 98%; in the test with MDA-MB-435 melanoma it was 52.8%. In addition, the growth in the test with SW-620 colon is 46.8%; with MCF7 breast, 10.4%; in the test on HCT-116 colon it was 50.6%; in the test with KM12 colon, 37.9%.
On to `COc1cc(/C=C/C(=O)c2ccc(N3CCN(C)CC3)cc2)ccc1F`, for which the growth with SR leukemia was 28.3%; with RPMI-8226 leukemia, 28.4%; in the test with OVCAR-8 ovarian it was 88.9%; with OVCAR-5 ovarian, 81.6%; in the test on OVCAR-4 ovarian, 75.9%; in the test with SK-OV-3 ovarian, 99.3%. For the same molecule, the growth in the test with IGROV1 ovarian is 56.6%; in the test with HS 578T breast, 104%; with NCI/ADR-RES ovarian, 82.8%; in the test on T-47D breast, 44.4%; in the test on MDA-MB-435 melanoma it was 54.7%; with SW-620 colon, 33%. Further, the growth in the test on MCF7 breast is 24.9%; in the test on HCT-116 colon, 27.8%; in the test on HCC-2998 colon it was 73%; in the test on KM12 colon, 36.7%.
Consider `CNC(=O)c1cc(Oc2ccc3nc(NC(=O)c4ccc(CN5CCCN(C)CC5)c(C(F)(F)F)c4)sc3c2)ccn1`, for which the growth in the test with SR leukemia was -59.8% (active); with RPMI-8226 leukemia it was -31.1% (active); in the test with OVCAR-8 ovarian it was 32.4%; in the test on OVCAR-5 ovarian, 53.6%; in the test with OVCAR-4 ovarian, 52.3%; in the test on SK-OV-3 ovarian it was 80.3%. In addition, the growth in the test with IGROV1 ovarian is 60.6%; with HS 578T breast, -1.04% (active); with NCI/ADR-RES ovarian it was 60.6%; in the test on T-47D breast, 7.14% (active); in the test on BT-549 breast, 83.2%; in the test with MDA-MB-435 melanoma, -8.88% (active). For the same molecule, the growth with SW-620 colon was -70.9% (active); in the test on MCF7 breast, -38.9% (active); with HCT-116 colon, 5.99% (active); with KM12 colon, 30.3%.
Turning to `CC[C@]12C=CCN3CC[C@]4(C(=C(C(=O)OC)C1)Nc1cc5c(cc14)[C@@H]1[C@H](O5)[C@@H](O)[C@@]4(CC)CC(C(=O)OC)=C5Nc6cc(OC)ccc6[C@@]56CCN1[C@@H]46)[C@@H]32`, the growth in the test on SR leukemia was 5.56% (active); in the test on RPMI-8226 leukemia it was -23.3% (active); in the test with OVCAR-8 ovarian, 19.5%; with OVCAR-5 ovarian, 25.4%; in the test with OVCAR-4 ovarian, 31.2%; with SK-OV-3 ovarian, 25%. For the same molecule, the growth was 6.73% (active) with IGROV1 ovarian; 11.6% with HS 578T breast; 12.4% with NCI/ADR-RES ovarian; 9.28% (active) in the test with T-47D breast; 37.8% in the test with BT-549 breast; -12.5% (active) with MDA-MB-435 melanoma. The growth was 3.27% (active) with SW-620 colon, 6.01% (active) with MCF7 breast, -87.2% (active) in the test with HCT-116 colon and 9.56% (active) in the test with KM12 colon.
